The source of these data is PubChem BioAssay (Tox21).

Inconclusive results are not listed. Entries that show only a call come without a potency. Calls of active or inactive are those of the source. The call rests on the fitted dose curve; in most records, active means well fitted cell-killing curve with a large enough effect in the repeat runs; inconclusive means weak or mixed curves, or effect the other way; inactive means flat fitted curve, though single readings scatter.

The test in a line: cAMP Responsive Elements (CRE) small molecule agonists, cell-based qHTS assay: qHTS cell viability counter screen (AID 2060914). Further: nearly all actives have a fitted effect of over 50% in size. Conditions: CRE-bla HEK293T viability, CellTiter-Glo luminescence, 5 h; series mostly up to 92.4 µM. The procedure, abridged: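 Luminescence read-out (CellTiter-Glo, 30 min RT) of ATP-based viability in CRE-bla HEK 293T cells, run in the same wells as the β-lactamase reporter assay after 3 h compound treatment at 37 °C.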
(qHTS replaces the single test concentration by a dilution series.)
For `FC(F)C(F)(F)OCC(Cn1cncn1)c1ccc(Cl)cc1Cl` (stereo not given), the Potency entry was “inactive”.
With `CC(C)c1ccc(OP(=O)(Oc2ccc(C(C)C)cc2)Oc2ccc(C(C)C)cc2)cc1`, the Potency result is “inactive”.
The entry for `CCOP(=O)(OCC)O/C(=C/Cl)c1ccc(Cl)cc1Cl` is “inactive”; for `C=C(C)[C@H]1CN[C@H](C(=O)O)[C@H]1CC(=O)O` it is “inactive”.
For the compound `CCC1(c2cccc(O)c2)CCCCN(C)C1` (stereo not given), the Potency result is “inactive”.
The entry for `C=CC(=O)OCCCCOC(=O)C=C` is “inactive”; for `CCOC(=O)OC1=C(c2cc(C)ccc2C)C(=O)NC12CCC(OC)CC2` (stereo not given) it is “inactive”; for `CCCCCCCCn1cc[n+](C)c1` it is “inactive”.
`NC1CCC(CC2CCC(N)CC2)CC1` (stereo not given): the Potency result is “inactive”.
The entry for `c1ccc(NNc2ccccc2)cc1` is “inactive”.
The entry for `CC1(C)[C@H](C=C(Cl)Cl)[C@@H]1C(=O)O[C@@H](C#N)c1cccc(Oc2ccccc2)c1` is “inactive”.
The entry for `Cc1c(COC(=O)[C@@H]2[C@H](/C=C(\Cl)C(F)(F)F)C2(C)C)cccc1-c1ccccc1` is “inactive”; for `CCCOCC(=Nc1ccc(Cl)cc1C(F)(F)F)n1ccnc1` it is “inactive”.
Take `CCCC(C)(COC(N)=O)COC(N)=O`: the Potency entry was “inactive”.
Take `CCOP(=S)(OCC)Oc1nc(Cl)n(C(C)C)n1`: the Potency result was “inactive”.
The entry for `CC(c1ccccc1)(c1ccc(O)cc1)c1ccc(O)cc1` is “inactive”.
The entry for `CC(C)CBr` is “inactive”.
The entry for `CO/C=C(/C(=O)OC)c1ccccc1COc1cccc(C(F)(F)F)n1` is “inactive”; for `Nc1nc(N)c(N)c(N)n1` it is “inactive”; for `Clc1ccc(C(c2ccc(Cl)cc2)C(Cl)(Cl)Cl)cc1` it is “inactive”.
Turning to `C[C@]12CCC(=O)C[C@@H]1CC[C@@H]1[C@@H]2CC[C@]2(C)[C@@H](O)CC[C@@H]12`, the Potency result is “inactive”.
The entry for `N#Cc1ccccc1Cl` is “inactive”; for `CC1COC(Cn2cncn2)(c2ccc(Oc3ccc(Cl)cc3)cc2Cl)O1` (stereo not given) it is “inactive”; for `CCCCCCCCCCCC(=O)O` it is “inactive”.
In the case of `CC[C@H](N)c1ccccc1`, the Potency entry was “inactive”.
The entry for `CCCCCCCC(=O)Cl` is “inactive”.
The entry for `Nc1cc(Cl)ccc1Cl` is “inactive”.
The entry for `C=CC(=O)OCC(CC)(COC(=O)C=C)COC(=O)C=C` is “inactive”; for `OCC(c1ccc(Cl)cc1)c1ccc(Cl)cc1` it is “inactive”.
As to `CON(C)C(=O)Nc1ccc(Cl)cc1`, the Potency entry was “inactive”.
The entry for `COP(=S)(OC)Oc1ccc([N+](=O)[O-])c(C)c1` is “inactive”.
The entry for `Clc1nc(Cl)nc(Cl)n1` is “inactive”.
As for `COC(=O)c1ccccc1C(=O)OC`, the Potency result was “inactive”.
The entry for `O=C(CCCN1CCC(n2c(=O)[nH]c3ccccc32)CC1)c1ccc(F)cc1` is “inactive”.
Regarding `CC(C)=CCN1CC[C@@]2(C)c3cc(O)ccc3C[C@@H]1[C@@H]2C`, the Potency entry was “inactive”.
The entry for `Cc1cc(C)c(C(=O)P(=O)(c2ccccc2)c2ccccc2)c(C)c1` is “inactive”; for `CC[N+]1(C)CCCC(OC(=O)C(O)(c2ccccc2)c2ccccc2)C1` (stereo not given) it is “inactive”.
The entry for `Nc1ncn[nH]1` is “inactive”; for `Cc1cc(N=Nc2ccccc2C)ccc1N` it is “inactive”; for `CCCCOCN(C(=O)CCl)c1c(CC)cccc1CC` it is “inactive”.
